From the supplement of paper PMC10849652
Targets with a hit are over-represented here; the source holds about 7,900 in all. About 0.6% of all pairs of compound and target were hits. A number with no mark means an inactive call.

Assays:
Assay in all cases: log2 fold change, soluble protein after heating vs DMSO (PISA); higher = thermal stabilisation; K562 cells, 10 uM, 30 min; active = over 0.2 and 3.5 SD of the protein, either way, in both replicates (recomputed)
[1] = compound: CC[C@@H]1C(=O)N(C)c2cnc(Nc3ccc(C(=O)NC4CCN(C)CC4)cc3OC)nc2N1C1CCCC1
Summary of the method: (§1)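 For each measurement, 10 μM compound was applied for 30 min to K562 cells at 2×10^6 cells/mL. Aliquots were heated for 3 min across 48°C-58°C, pooled, and extracted in PBS with 0.5% NP-40 at 4°C; the supernatant after 21,000xg for 90 min was soluble protein. This was quantified by TMTpro 16plex LC-MS/MS with channel sums equalised, and thermal stability was reported relative to control samples from duplicates, on a log2 fold-change scale.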

volasertib = compound: CC[C@@H]1C(=O)N(C)c2cnc(Nc3ccc(C(=O)N[C@H]4CC[C@H](N5CCN(CC6CC6)CC5)CC4)cc3OC)nc2N1C(C)C [volasertib]
Summary of the method: as §1

[2] = compound: CC[C@H](C)N1C=C(C2=C(C=C(C=C21)C3=CN=C(C=C3)N4CCNCC4)C(=O)NCC5=C(C=C(NC5=O)C)C)C
Summary of the method: as §1

epoxomicin = compound: CC[C@H](C)[C@@H](C(=O)N[C@@H]([C@@H](C)O)C(=O)N[C@@H](CC(C)C)C(=O)[C@]1(CO1)C)NC(=O)[C@H]([C@@H](C)CC)N(C)C(=O)C [epoxomicin]
Summary of the method: as §1

[3] = compound: CCn1c(C(=O)N(C2CC2)C2CC2)cc2c3c(ncn3C)c(Nc3cc(C)n(C)n3)nc21
Summary of the method: as §1

[4] = compound: CCn1cc(-c2ccnc3[nH]c(-c4cccc(CN(C)C)c4)cc23)c(-c2ccc(NC(=O)N(C)C)cc2)n1
Summary of the method: as §1

[5] = compound: CN(C)CC(=O)Nc1ccc2[nH]c(=O)c3ccccc3c2c1
Summary of the method: as §1

rosiglitazone = compound: CN(CCOC1=CC=C(C=C1)C[C@H]2C(=O)NC(=O)S2)C3=CC=CC=N3 (racemic) [rosiglitazone]
Summary of the method: as §1

[6] = compound: CN1C2=C(C3=C1C(=O)N(N=C3)CC4=CC(=CC=C4)N)SC(=C2)S(=O)C
Summary of the method: as §1

[7] = compound: CN1CCC(CNc2ccc3ncc(-c4cccc(OC(F)(F)F)c4)n3n2)CC1
Summary of the method: as §1

saracatinib = compound: CN1CCN(CCOc2cc(OC3CCOCC3)c3c(Nc4c(Cl)ccc5c4OCO5)ncnc3c2)CC1 [saracatinib]
Summary of the method: as §1

sotrastaurin = compound: CN1CCN(c2nc(C3=C(c4c[nH]c5ccccc45)C(=O)NC3=O)c3ccccc3n2)CC1 [sotrastaurin]
Summary of the method: as §1

alvocidib = compound: CN1CC[C@H](c2c(O)cc(O)c3c(=O)cc(-c4ccccc4Cl)oc23)[C@H](O)C1 [alvocidib]
Summary of the method: as §1

Tubastatin A = compound: CN1CCc2c(c3ccccc3n2Cc2ccc(C(=O)NO)cc2)C1 [Tubastatin A]
Summary of the method: as §1

[8] = compound: CNC(=O)C1=CC=CC=C1NC2=NC(=NC=C2Cl)NC3=C(C=C(C=C3)N4CCOCC4)OC
Summary of the method: as §1

defactinib = compound: CNC(=O)c1ccc(Nc2ncc(C(F)(F)F)c(NCc3nccnc3N(C)S(C)(=O)=O)n2)cc1 [defactinib]
Summary of the method: as §1

rucaparib = compound: CNCc1ccc(-c2[nH]c3cc(F)cc4c3c2CCNC4=O)cc1 [rucaparib]
Summary of the method: as §1

[9] = compound: CNc1nc(-c2ccc3c(N)n[nH]c3c2)cc(N2C[C@@H](C(=O)NC3CCCCC3)CC[C@H]2C)n1
Summary of the method: as §1

encorafenib = compound: COC(=O)N[C@@H](C)CNc1nccc(-c2cn(C(C)C)nc2-c2cc(Cl)cc(NS(C)(=O)=O)c2F)n1 [encorafenib]
Summary of the method: as §1

[10] = compound: COC(=O)[C@H](CCSC)NC(=O)C1=C(C=C(C=C1)NC[C@H](CS)N)C2=CC=CC=C2
Summary of the method: as §1

UniProt Q9UK99, sequence (Q9UK99 whole entry, looked up): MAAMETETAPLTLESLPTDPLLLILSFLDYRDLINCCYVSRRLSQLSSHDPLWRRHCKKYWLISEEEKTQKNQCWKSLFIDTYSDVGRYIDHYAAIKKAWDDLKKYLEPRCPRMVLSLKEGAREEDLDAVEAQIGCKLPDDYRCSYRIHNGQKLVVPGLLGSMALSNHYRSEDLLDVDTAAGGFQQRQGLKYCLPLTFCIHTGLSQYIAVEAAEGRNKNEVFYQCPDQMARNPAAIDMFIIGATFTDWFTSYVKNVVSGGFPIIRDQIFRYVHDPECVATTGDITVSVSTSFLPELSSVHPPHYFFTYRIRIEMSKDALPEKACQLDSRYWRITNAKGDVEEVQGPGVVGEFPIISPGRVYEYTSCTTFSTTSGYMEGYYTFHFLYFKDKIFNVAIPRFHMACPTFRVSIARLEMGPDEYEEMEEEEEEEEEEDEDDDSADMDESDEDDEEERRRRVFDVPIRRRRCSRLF
UniProt P04066, sequence (P04066 whole entry, looked up): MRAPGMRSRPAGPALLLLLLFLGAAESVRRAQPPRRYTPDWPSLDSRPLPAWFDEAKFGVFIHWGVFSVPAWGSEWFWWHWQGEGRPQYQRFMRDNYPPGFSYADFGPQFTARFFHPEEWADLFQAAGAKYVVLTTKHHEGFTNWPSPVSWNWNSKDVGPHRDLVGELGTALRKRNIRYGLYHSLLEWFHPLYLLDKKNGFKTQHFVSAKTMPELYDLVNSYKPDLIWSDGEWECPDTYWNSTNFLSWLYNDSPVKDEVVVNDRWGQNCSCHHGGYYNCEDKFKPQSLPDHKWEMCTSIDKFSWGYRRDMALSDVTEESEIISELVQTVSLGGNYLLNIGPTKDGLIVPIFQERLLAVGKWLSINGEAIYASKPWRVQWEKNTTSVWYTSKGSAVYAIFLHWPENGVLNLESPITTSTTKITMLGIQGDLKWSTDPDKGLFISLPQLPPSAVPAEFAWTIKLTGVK
UniProt Q92664, sequence (Q92664 whole entry, looked up): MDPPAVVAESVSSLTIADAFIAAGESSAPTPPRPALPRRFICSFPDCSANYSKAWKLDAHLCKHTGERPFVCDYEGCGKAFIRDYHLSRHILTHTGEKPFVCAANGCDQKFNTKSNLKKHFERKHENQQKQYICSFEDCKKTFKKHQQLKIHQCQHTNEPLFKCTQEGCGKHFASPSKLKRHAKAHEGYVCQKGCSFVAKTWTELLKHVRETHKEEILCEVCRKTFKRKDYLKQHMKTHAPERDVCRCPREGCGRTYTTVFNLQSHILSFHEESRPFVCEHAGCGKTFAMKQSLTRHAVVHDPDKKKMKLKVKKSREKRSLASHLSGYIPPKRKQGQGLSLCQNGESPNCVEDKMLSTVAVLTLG
UniProt P29083, sequence (P29083 whole entry, looked up): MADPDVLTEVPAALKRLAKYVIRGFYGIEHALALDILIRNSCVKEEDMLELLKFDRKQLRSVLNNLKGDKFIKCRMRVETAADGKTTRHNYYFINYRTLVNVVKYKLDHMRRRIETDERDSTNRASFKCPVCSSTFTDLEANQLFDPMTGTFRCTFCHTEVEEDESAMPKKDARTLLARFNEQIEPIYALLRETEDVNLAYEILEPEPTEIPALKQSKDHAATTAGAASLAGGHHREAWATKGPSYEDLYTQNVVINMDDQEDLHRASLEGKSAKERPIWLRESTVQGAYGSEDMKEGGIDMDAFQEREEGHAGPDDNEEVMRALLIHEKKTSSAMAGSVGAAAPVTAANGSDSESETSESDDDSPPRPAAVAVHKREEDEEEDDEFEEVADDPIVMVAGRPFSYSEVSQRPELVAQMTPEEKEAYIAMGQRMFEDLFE
UniProt P09211, sequence (P09211 whole entry, looked up): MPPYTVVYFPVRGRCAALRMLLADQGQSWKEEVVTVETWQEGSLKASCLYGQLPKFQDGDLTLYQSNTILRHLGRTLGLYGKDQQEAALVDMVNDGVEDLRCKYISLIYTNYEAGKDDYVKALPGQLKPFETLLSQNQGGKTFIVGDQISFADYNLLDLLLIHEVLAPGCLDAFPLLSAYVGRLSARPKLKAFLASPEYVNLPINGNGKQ
UniProt P02008, sequence (P02008 whole entry, looked up): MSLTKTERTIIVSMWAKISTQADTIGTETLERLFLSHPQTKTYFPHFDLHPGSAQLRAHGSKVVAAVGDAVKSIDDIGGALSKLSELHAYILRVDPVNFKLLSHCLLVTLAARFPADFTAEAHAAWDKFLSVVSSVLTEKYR
UniProt Q8NCW6, sequence (Q8NCW6 whole entry, looked up): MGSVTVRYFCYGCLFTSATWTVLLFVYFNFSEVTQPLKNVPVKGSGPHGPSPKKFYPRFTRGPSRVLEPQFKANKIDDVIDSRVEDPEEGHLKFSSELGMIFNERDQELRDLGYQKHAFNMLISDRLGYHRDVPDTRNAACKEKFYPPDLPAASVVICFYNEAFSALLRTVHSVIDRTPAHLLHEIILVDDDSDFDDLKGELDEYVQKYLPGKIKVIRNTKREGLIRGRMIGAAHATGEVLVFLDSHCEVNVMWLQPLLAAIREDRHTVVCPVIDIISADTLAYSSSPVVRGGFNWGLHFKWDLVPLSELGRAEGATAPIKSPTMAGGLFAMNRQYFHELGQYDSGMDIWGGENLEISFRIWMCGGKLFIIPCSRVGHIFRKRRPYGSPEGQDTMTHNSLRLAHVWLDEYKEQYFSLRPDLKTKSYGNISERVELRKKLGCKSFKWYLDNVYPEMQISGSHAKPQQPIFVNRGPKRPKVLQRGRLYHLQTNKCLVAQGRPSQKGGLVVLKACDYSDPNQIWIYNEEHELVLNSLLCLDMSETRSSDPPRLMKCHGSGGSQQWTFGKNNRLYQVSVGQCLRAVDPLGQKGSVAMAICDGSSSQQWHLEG
UniProt P31943, sequence (P31943 whole entry, looked up): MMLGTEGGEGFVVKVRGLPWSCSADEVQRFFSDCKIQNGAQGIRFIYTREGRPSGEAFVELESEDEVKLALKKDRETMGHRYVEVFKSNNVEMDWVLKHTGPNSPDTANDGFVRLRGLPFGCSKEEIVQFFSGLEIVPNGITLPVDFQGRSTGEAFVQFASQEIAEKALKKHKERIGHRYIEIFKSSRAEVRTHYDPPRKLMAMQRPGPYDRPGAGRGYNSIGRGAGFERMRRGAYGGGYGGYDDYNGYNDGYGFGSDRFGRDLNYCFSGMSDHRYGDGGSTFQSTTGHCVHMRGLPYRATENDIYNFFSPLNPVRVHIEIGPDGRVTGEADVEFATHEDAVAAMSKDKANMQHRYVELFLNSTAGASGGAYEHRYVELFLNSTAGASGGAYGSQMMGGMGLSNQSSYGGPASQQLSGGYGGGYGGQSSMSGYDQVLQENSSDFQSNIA

| Target | log2 fold change [1] | log2 fold change (volasertib) | log2 fold change [2] | log2 fold change (epoxomicin) | log2 fold change [3] | log2 fold change [4] | log2 fold change [5] | log2 fold change (rosiglitazone) | log2 fold change [6] | log2 fold change [7] | log2 fold change (saracatinib) | log2 fold change (sotrastaurin) | log2 fold change (alvocidib) | log2 fold change (Tubastatin A) | log2 fold change [8] | log2 fold change (defactinib) | log2 fold change (rucaparib) | log2 fold change [9] | log2 fold change (encorafenib) | log2 fold change [10] |
| --- | --- | --- | --- | --- | --- | --- | --- | --- | --- | --- | --- | --- | --- | --- | --- | --- | --- | --- | --- | --- |
| GTF2E1 (UniProt P29083) | -0.267 | -0.567 (active) | 0.096 | -0.015 | -0.062 | 0.023 | 0.072 | 0.033 | -0.034 | -0.084 | -0.026 | -0.11 | -0.148 | 0.064 | 0 | -0.272 | -0.126 | -0.047 | 0.199 | -0.099 |
| FUCA1 (UniProt P04066) | -1.33 (active) | -1.73 (active) | -0.061 | -0.03 | 0.007 | -0.006 | -0.025 | -0.008 | -0.017 | -0.141 | 0.038 | -0.048 | 0.059 | -0.035 | -0.015 | -0.032 | -0.186 | 0.023 | 0 | 0.014 |
| GALNT11 (UniProt Q8NCW6) | 0.057 | -0.223 (active) | 0.014 | -0.002 | -0.038 | 0.015 | -0.079 | 0.176 | 0.013 | -0.009 | -0.025 | -0.024 | 0 | 0.028 | 0.033 | -0.187 | -0.047 | 0.01 | -0.064 | -0.055 |
| FBXO3 (UniProt Q9UK99) | 0.041 | 0.042 | 0.052 | 0.007 | 0.001 | -0.074 | -0.03 | 0.045 | 0.023 | -0.038 | 0.029 | 0.049 | -0.048 | 0.157 | -0.051 | 0.072 | 0.016 | -0.076 | 0.018 | -0.005 |
| GSTP1 (UniProt P09211) | 0.295 (active) | 0.362 (active) | 0.009 | -0.025 | 0.032 | 0.012 | -0.013 | 0.007 | -0.066 | -0.034 | -0.011 | 0.053 | -0.051 | -0.015 | -0.001 | -0.033 | -0.046 | 0.02 | -0.007 | 0.027 |
| GTF3A (UniProt Q92664) | -0.128 | -0.028 | 0.074 | -0.101 | -0.024 | -0.263 | 0.049 | 0.071 | 0.016 | -0.447 (active) | 0.019 | -0.008 | -0.113 | -0.072 | -0.03 | -0.18 | 0.206 | -0.005 | -0.138 | 0 |
| HNRNPH1 (UniProt P31943) | -0.124 | -0.583 (active) | 0.1 | 0.018 | -0.192 | -0.025 | 0.072 | 0.025 | 0.083 | -0.247 | -0.018 | -0.157 | -0.163 | 0.076 | -0.065 | -0.278 | 0.08 | 0.058 | 0.114 | -0.047 |
| HBZ (UniProt P02008) | 0.03 | -0.065 | -0.026 | 0.288 (active) | 0.061 | -0.021 | 0.019 | -0.005 | -0.012 | 0.016 | 0.022 | 0.03 | 0.036 | 0 | -0.041 | 0.011 | -0.026 | -0.006 | -0.004 | -0.025 |
